# Experimental data as given in ChEMBL document CHEMBL4513135, “CO-ADD screening of IQOG CSIS (Spain) compounds”.
# Potency and affinity values are given separately.
# Legend:
# Staphylococcus aureus = conditions: Concentration 32 ug.mL-1; ASSAY_TEST Inhibition of Bacterial Growth; detection method Absorption (OD600); MEDIA CAMHB; plate type 384well; NBS; CORNING #3640; time 18 hr
# Escherichia coli = conditions: Concentration 32 ug.mL-1; ASSAY_TEST Inhibition of Bacterial Growth; detection method Absorption (OD600); MEDIA CAMHB; plate type 384well; NBS; CORNING #3640; time 18 hr
Compound,Inhibition (Staphylococcus aureus) [%],Inhibition (Escherichia coli) [%]
Cl.N#Cc1c(Cl)nc(N)nc1NCCO,-0.92,-1.11
Cc1[nH]nc2c1C(c1ccc(O)c(O)c1)C(C#N)=C(N)O2 (configuration not stated),9.09,8.02
C#CCNc1nc(NCCCCC2CCN(Cc3ccccc3)CC2)c(C#N)cc1C#N,5,-12.03
Nc1c2c(nc3c1C(c1ccc([N+](=O)[O-])cc1)c1ccc4ccccc4c1O3)CCCC2 (configuration not stated),-9.37,-12.22
N#Cc1cc(C#N)c(NCc2ccccc2)nc1N,27.12,-14.28
C#CCN(C)c1nc(NC2CCN(Cc3ccccc3)CC2)c(C#N)c(-c2ccccc2)c1C#N,0.44,-3.84
N#Cc1c(N)nc(N)c(C#N)c1-c1ccccc1,24.97,-10.66
C#CCN(C)Cc1cc2cc(OCCCC3CCN(Cc4ccc(OC)c5ncccc45)CC3)ccc2n1C,8.98,-14.67
C#CCNC.O=C(O)C(=O)O,24.36,23.06
Cc1nc2c3c(C)nn(-c4ccccc4)c3ncn2n1,11.24,12.68
CNC(=O)NC1(C(=O)O)CC1c1ccccc1 (configuration not stated),10.75,8.23
COc1ccc2cc(C=O)c(Cl)nc2c1,17.7,25.34
COc1ccc2cc(C3C(C(C)=O)=C(C)Oc4nc5c(c(N)c43)CCCCC5)c(Cl)nc2c1 (configuration not stated),26.1,15.71
CCOC(=O)C1=C(C)OC(N)=C(C#N)C1c1ccccc1OC (configuration not stated),23.12,-9.51
CN(C)c1nc2nc3c(c(N)c2c(-c2ccccc2)c1C#N)CCCC3,5.71,-1.51
O=C(NCc1ccccc1)c1cc2ccccc2[nH]1,5.56,8.05
COc1cc(C=NNC(=O)Cc2c[nH]c3ccccc23)ccc1O,8.14,-0.45
COc1nc(N)c(C#N)cc1C#N,18.25,-3.66

Compound,Inhibition (Staphylococcus aureus) [%],Inhibition (Escherichia coli) [%]
Nc1c2c(nc3c1c1ccccc1n3Cc1ccccc1)CCCC2,17.35,-10.77
C#CCN(C)Cc1cc2cc(OC)ccc2n1C,33.86,-8.2
N#CC1=C(N)Oc2ccc3ccccc3c2C1c1ccccc1[N+](=O)[O-] (configuration not stated),40.78,-6.45
CCOC(=O)/C(C#N)=C\c1ccc(C)cc1,28.15,15.07
O=Cc1c[nH]c2ccccc12 [3-FORMYLINDOLE],16.72,17.3
COc1ccc2c(c1)cc(/C=C/[N+](=O)[O-])n2C,10.15,1.2
C#CCNc1nc(NC2CCN(Cc3ccccc3)CC2)c(C#N)c(-c2ccccc2)c1C#N,-5.25,-23.87
COc1nc2nc3c(c(N)c2cc1C#N)CCCC3,30.12,-3.63
CC1=N/C(=C(\C)c2ccccc2)C(=O)O1,-1.19,0.61
COc1nc(NC(C)=O)c(C#N)c(-c2ccccc2)c1C#N,21.1,-7.58
CS(=O)(=O)O[C@H]1CC[C@H](OS(C)(=O)=O)CC1,29.12,-5.59
Cl.OCCCC1CCNCC1,22.6,13.14
N#Cc1c(N)nc(NCCC2CCN(Cc3ccccc3)CC2)c(C#N)c1-c1ccccc1,34.16,-9
Cc1ccc(C2c3ccc4ccccc4c3Oc3nc4c(c(N)c32)CCCC4)cc1.Cl (configuration not stated),-4.06,12.44
Cc1nn(-c2ccccc2)c2ncnc(NCc3ccccc3)c12,16.34,7.89
N#CC1=C(N)Oc2c(ccc3ccccc23)C1c1cccc([N+](=O)[O-])c1 (configuration not stated),17.39,-10.4
COc1ccccc1C1c2c(ccc3ccccc23)OC(=N)C1(Br)C#N (configuration not stated),32.97,-9.16
CNCc1cc2ccccc2n1C.Cl,7.33,3.85
